Screens: PubChem BioAssay, National Center for Advancing Translational Sciences (NCATS)
Rows were chosen to be rich in hits. Some 9.3% of all compounds tested hit in one or more screens of this group.
ELG1 repair inh: qHTS screen for small molecules that inhibit ELG1-dependent DNA repair in human embryonic kidney (HEK293T) cells expressing luciferase-tagged ELG1. HEK293T ELG1-luciferase reporter, luminescence, 16 h; DNA damage induced by 5-fluorouridine. Potency, µM (top dose mostly 46.1 µM), for the others: top-dose activity change, negative = inhibition, hits mostly inhibitors. 330,000 tested, 2.3% active; also: % is scaled to controls: 0 for no effect and ±100 for the full control effect; nearly all actives have a fitted effect of over 55% in size
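Cells (2,000 per well) received 5-fluorouridine plus test compound or DMSO and were incubated 16 hr at 37 °C, 5% CO2. Luciferase activity was read by luminescence 30 min after ONE-Glo addition; signal suppression marked inhibition of damage-induced ELG1 function.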
NPC1 promoter act: qHTS Assay for NPC1 Promoter Activators; Huh7 NPC1 promoter luciferase reporter, 24 h; Potency, µM (top dose mostly 9.22 µM), for inactives: at the top dose activation, hits mostly activators; 320,000 tested, 2.4% active; also: % of control where 0% means no effect; nearly all actives have a fitted effect of over 60% in size
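Stable NPC1-promoter luciferase Huh7 line; cpd (DMSO) 24 h, 37 °C, 5% CO2; Amplite luciferase reagent 10 min RT; luminescence readout. qHTS format.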
ELG1 genotox: qHTS screen for small molecules that induce genotoxicity in human embryonic kidney (HEK293T) cells expressing luciferase-tagged ELG1; HEK293T ELG1-luciferase reporter, luminescence, 16 h; Potency, µM (titrated, usually from 46 µM), inactives show at the top dose activity change, positive = activation, usual class: activators; 330,000 tested, 1.3% active; AID 504466, 2011; also: % of control where 0% means no effect; nearly all actives have a fitted effect of over 60% in size
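Genotoxic stress is detected as increased luminescence from luciferase-tagged ELG1 in HEK293T cells, measured with ONE-Glo after a 16 hr treatment at 37 °C.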
SMN2 splice enh: qHTS Assay for Enhancers of SMN2 Splice Variant Expression | HEK293 SMN2-luciferase splicing reporter, luminescence, 30-36 h | Potency, µM (top dose mostly 46.1 µM), inactives show at the top dose activity change, positive = activation, actives largely listed as activators | 210,000 tested, 2.8% active; also: % of control where 0% means no effect; nearly all actives have a fitted effect of over 55% in size
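HEK293 cells carry an SMN2 minigene-luciferase reporter in which exon 7 inclusion puts luciferase in frame. Cells were seeded at 2000 cells/well, attached for 10-12 hours, then exposed to compounds for 30-36 hours at 37C before ONE-Glo luminescence.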
Rab9 prom act: qHTS Assay for Rab9 Promoter Activators; Huh7 Rab9 promoter-luciferase reporter, luminescence, 24 h; Potency, µM (highest dose often 9.22 µM), for inactives: at the top dose activation, negative = inhibition, actives largely listed as activators; 320,000 tested, 2.8% active; also: % of control where 0% means no effect; nearly all actives have a fitted effect of over 60% in size
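Cell-based reporter: Huh7 stable for Rab9 promoter-driven luciferase, plated in reduced-serum medium with 10% FBS at 1500 cells/well, compound-treated 24 h at 37 °C, luminescence read after 10 min reagent.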
FLuc counter: qHTS profiling assay for firefly luciferase inhibitor/activator using purifed enzyme and Km concentrations of substrates (counterscreen for miR-21 project); Luciferin 4-monooxygenase (Photinus pyralis), P08659; purified FLuc, Km substrates, luminescence inhibition; Potency, µM (highest dose often 57.5 µM), for inactives: at the highest dose activity change, negative = inhibition, usual class: inhibitors; 360,000 tested, 6.9% active; AID 588342, 2011;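 also: plate controls were vehicle for no effect and reference inhibitor for full effect; nearly all actives have a fitted effect of over 55% in size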
Target sequence (P08659 whole entry, looked up): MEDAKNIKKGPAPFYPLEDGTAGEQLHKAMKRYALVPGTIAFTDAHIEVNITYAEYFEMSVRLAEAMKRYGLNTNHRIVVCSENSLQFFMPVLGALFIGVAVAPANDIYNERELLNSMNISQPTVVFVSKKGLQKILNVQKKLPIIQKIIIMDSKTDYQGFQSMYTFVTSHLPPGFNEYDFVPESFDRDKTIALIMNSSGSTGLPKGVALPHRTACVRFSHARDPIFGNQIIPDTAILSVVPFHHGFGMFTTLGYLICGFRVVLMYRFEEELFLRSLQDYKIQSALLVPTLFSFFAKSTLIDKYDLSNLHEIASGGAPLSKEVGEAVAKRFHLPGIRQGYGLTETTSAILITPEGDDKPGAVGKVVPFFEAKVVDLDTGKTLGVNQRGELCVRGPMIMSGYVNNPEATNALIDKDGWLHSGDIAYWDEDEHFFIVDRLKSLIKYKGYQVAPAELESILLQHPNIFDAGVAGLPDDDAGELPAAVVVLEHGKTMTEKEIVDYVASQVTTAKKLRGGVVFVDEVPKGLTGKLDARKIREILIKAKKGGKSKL
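Purified P. pyralis luciferase, 10 nM final, with Km-level 10 uM D-luciferin and 10 uM ATP in 50 mM Tris acetate pH 7.5, 10 mM Mg acetate, 0.01% Tween-20, 0.05% BSA; 6-point qHTS titration about 60 µM downward; luminescence read.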
The depositor's hits bear a star; ? = inconclusive; . = not tested or not shown; [ ] = dose if it differs, or a comment. Calls follow the shape of the dose curve; as a rule, active = well fitted curve in the direction sought with a large enough effect; inconclusive = small, poorly fitted or top-dose-only effect, or another doubt; inactive = no such curve, though single readings can be large; an effect the other way counts as inactive or inconclusive. Potency is read from the fitted curve at half-maximal effect.

SMILES | ELG1 repair inh | NPC1 promoter act | ELG1 genotox | SMN2 splice enh | Rab9 prom act | FLuc counter
COc1cc(CN2CCN(Cc3ccc(C)cc3)C(CCO)C2)ccc1O (configuration not stated) | 2% | -3% | -1% | 4% | 0% | 0%
O=C(O)c1ccc(N=NN2CCCCC2)cc1 | ? | ? | ? | 26% | 1.3µM* | 11µM*
CC1(C)c2ccccc2N2CC(=O)N(CC(N)=O)C21C (configuration not stated) | 9% | -4% | -2% | 24% | -3% | 7%
CC(C)Cn1c(N)c(C(=O)COC(=O)c2cccn2C)c(=O)n(C)c1=O | 9.2µM* | . | -7% | . | . | .
Cc1cccc(SCC(=O)Nc2ccc3c(c2)OCCO3)c1 | ? | 2µM* | -1% | . | 4µM* | ?
COc1ccc(C(=O)NCCn2ccc3ccccc32)c(OC)c1 | ? | ? | ? | 29% | ? | 21µM*
Cc1nc(CCNC(=O)c2cc(COc3ccc(F)cc3Cl)on2)sc1C | ? | 22% | -4% | . | 12% | 21µM*
COc1ccc(CCc2nnc(CCC(=O)NCc3cc(C(C)C)no3)o2)cc1 | ? | 27% | ? | ? | ? | 17µM*
CSc1ccc(CNC(=O)c2ccc(NC(=O)c3nsc4ccccc34)cc2)cc1 | . | . | . | . | . | 6µM*
CN(C1CCS(=O)(=O)C1)S(=O)(=O)c1cccs1 (configuration not stated) | 20% | 0% | 1% | . | 0% | 1%
CN(CC(=O)Nc1cccc(F)c1)C(=O)c1cn(-c2ccccc2)nc1-c1ccc(F)cc1 | -6% | -3% | -4% | . | 0% | ?
COc1cccc(-c2nnc(NC(=O)c3cccc(F)c3)o2)c1 | 12% | 0% | ? | . | 1% | 17µM*
COc1ccccc1NC(=O)Nc1ccccc1C(N)=O | ? | 5% | 3% | -1% | 1% | -18%
COc1ccc(C2=NS(=O)(=O)N(C)C(C(=O)NCc3ccccc3)=C2)cc1OC | ? | -1% | -6% | . | 6% | -19%
COC(=O)c1cc(-c2ccc(OC)cc2F)nc2nc(SC)[nH]c(=O)c12 | 1% | 3% | 0% | . | 2% | 15µM*
COc1ccc2oc(=O)c(C(=O)Nc3cccc(C)c3)cc2c1 | ? | 4µM* | 8.2µM* | . | 1.6µM* | 3µM*
COc1ccc(C(=O)NCc2ccc(-c3nc4ccccc4s3)cc2)cc1OC | ? | 16% | 16µM* | -21% | ? | 1.3µM*
COc1cc(/C=N/Nc2ccc(Cl)c(C(=O)O)c2)ccc1OC(=O)c1ccc(F)cc1 | ? | 2.8µM* | ? | . | ? | ?
Cc1ccc(NC(=O)CN(C)C(C)C(=O)Nc2ccc(S(=O)(=O)N3CCCC3)cc2)cc1 (configuration not stated) | ? | -7% | -5% | . | -3% | -8%
N#C/C(=C\c1ccc(Cl)cc1)c1n[nH]c(Cn2cncn2)n1 | 13% | 10% | 4% | -9% | -5% | -9%
COc1ccc(NC(=O)Nc2cccc([N+](=O)[O-])c2)cc1Cl | ? | 1% | -2% | -7% | 16% | 21µM*
COc1ccc2c(c1)-c1nc(NC(=O)c3cccc(Br)c3)sc1CC2 | . | . | . | -26% | . | -13%
O=C(O)Cc1ccc(NS(=O)(=O)c2c(Cl)cccc2Cl)cc1 | 6% | 0% | 7% | 12% | -2% | -2%
O=C1C(NS(=O)(=O)c2cccs2)=C(N2CCOCC2)C(=O)c2ccccc21 | -5% | -4% | -14% | . | -7% | -7%
S=c1[nH]nc(-c2ccc3ccccc3n2)n1-c1ccc(Cl)cc1 | 13% | -3% | 1% | 2% | -3% | -2%
SMILES | ELG1 repair inh | NPC1 promoter act | ELG1 genotox | SMN2 splice enh | Rab9 prom act | FLuc counter
COc1cccc(NC(=O)COc2ccc(Br)c(C)c2)c1 | ? | -1% | 15% | . | 11% | 19µM*
Brc1ccc(-c2csc(/N=C/N3CCCC3)n2)cc1 | ? | 27% | ? | -43% | ? | 15µM*
CCc1cc2cc(C(=O)N3CCN(c4ccccc4)CC3)sc2s1 | 0% | -1% | -1% | 7% | 1% | 7%
Cc1ccc(-c2csc(NC(=O)CSc3nc4ccccc4o3)n2)cc1 | ? | 26% | ? | 14µM* | 25% | .
N#C/C(=C\c1ccc(Cl)cc1)c1nc2ccccc2o1 | ? | 1% | 6% | -8% | 0% | ?
c1ccc(C(c2ccccc2)N2CCCC3(CCNCC3)C2)cc1 | . | . | . | -12% | . | .
Cc1cc2nc(-c3cccc(NC(=O)c4ccc(Br)o4)c3)oc2cc1C | 11% | -4% | 18% | -4% | 3% | 17µM*
O=C(/C(N=Nc1cccc([N+](=O)[O-])c1)=C(/O)c1ccc(Br)cc1)C(F)(F)F | ? | -39% | -5% | . | -42% | 3%
Cc1ccccc1S(=O)(=O)Cc1ccc(C(=O)N2CCN(c3ccc(F)cc3)CC2)o1 | ? | -1% | -8% | -29% | 3% | 1%
COc1ccc2cc3cc(C(=O)NC(C)C)oc3nc2c1 | ? | ? | ? | . | 2µM* | 17µM*
CCOC(=O)Cc1csc(NC(=O)c2cc(OC)cc(OC)c2)n1 | ? | 1% | -6% | -1% | -4% | ?
CCOc1ccc(C(=O)Nc2cccc3cccnc23)cc1 | 26% | 3% | 12% | . | 0% | ?
CCC1Oc2ccccc2C(=O)N(CC(=O)c2ccc3c(c2)OCCO3)C1=O (configuration not stated) | ? | ? | ? | . | ? | 4.8µM*
CC(=O)C1=C(C)NC(=S)NC1c1cccc([N+](=O)[O-])c1 (configuration not stated) | -9% | -16% | -2% | -5% | 3% | -1%
O=C(NCC(=O)N(Cc1ccco1)C(C(=O)NC1CCCC1)c1cccnc1)c1cccs1 (configuration not stated) | 0% | 2% | 3% | 10% | 4% | 3%
S=C(Nc1ccc(Br)cc1)NC1CCCCC1 | ? | 23% | 7% | 13µM* | 21% | 11µM*
O=C(CSc1nnc(C2CC2)n1C1CC1)c1ccccc1F | ? | -3% | 3% | . | 0% | -26%
CCC(C)[C@H](NC(=O)Nc1ccc(C(C)=O)cc1)C(=O)OC (some centres not stated) | 5% | 1% | 2% | -12% | 6% | -1%
COc1ccc(NC(=O)Nc2ccccc2OC)cc1 | ? | ? | 9.2µM* | ? | ? | 8.5µM*
